“And” between values parts separate entries of the source, which are not always exact repeats. Equal values may be shown once. Results filed as inconclusive are left out. A call without a number means that no potency is given here. More than one record can exist for a structure, and the calls need not agree. The source made the active and inactive calls. Unless noted, calls come from the whole dose curve; as a rule, active = well fitted cell-killing curve with a large enough effect in the repeat runs; inconclusive = weak or mixed curves; inactive = no such curve, though single readings can be large or run the other way.
tested on: not listed separately; assay: qHTS assay to identify small molecule antagonists of the peroxisome proliferator-activated receptor delta (PPARd) signaling pathway - cell viability counter screen (AID 743213); settings: PPARd-bla HEK293H viability, CellTiter-Glo luminescence, 17 h; series mostly up to 62 µM; note: nearly all actives have a fitted effect of over 50% in size
How it was run: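 HEK293H PPARd UAS-bla cells, 5 h pre-incubation, compound + L165041 300 nM final, 17 h 37 C; B/G FRET substrate 2 h RT; then CellTiter-Glo 30 min RT, luminescence.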
Potency is the fitted concentration of half-maximal effect.

Row | Structure (SMILES) | Potency
1 | O=C1C=CC(=O)N1c1ccccc1 | 15.5 µM (active)
2 | CCN1CCN(c2cc(-c3ccc(F)cc3)c3c(n2)CCCCCC3)CC1 | inactive
3 | Cc1ccc2ccc3cccc4ccc1c2c34 | inactive
4 | CCCC(CC)CCCCCCCN (centres undefined) | inactive
5 | CCOC(=O)COc1ccc(C)cc1 | inactive
6 | CCCCCCCCCCCCCCCC | inactive
7 | CNC(=O)c1cc(Oc2ccc(NC(=O)Nc3ccc(Cl)c(C(F)(F)F)c3)cc2)ccn1 | 10.6 µM (active)
8 | CCCCCCCC/C=C\CCCCCCCC(=O)NCc1ccc(O)c(OC)c1 | 18.8 µM (active)
9 | Cc1c(-c2ccc(O)cc2)n(Cc2ccc(OCCN3CCCCCC3)cc2)c2ccc(O)cc12 | 26.6 µM (active)
10 | CCCCCCOc1cc(C)c(O)c(C)c1C | inactive
11 | Cc1cc(Nc2ccc(O)cc2)ccc1N | inactive
12 | CC(C)N=C(N)/N=C(\N)Nc1ccc(Cl)cc1 | 11.9 µM (active)
13 | Cc1cc2c(C(C)C)c(O)c(O)c(C=O)c2c(O)c1-c1c(C)cc2c(C(C)C)c(O)c(O)c(C=O)c2c1O | 11.9 µM (active)
14 | CCCN(CCc1cccs1)[C@H]1CCc2c(O)cccc2C1 | inactive
15 | C1CC(COCC2CO2)CCC1COCC1CO1 (centres undefined) | inactive
16 | COC(=O)[C@]1(C)CCC[C@@]2(C)[C@H]1CC=C1C=C(C(C)C)CC[C@@H]12 | inactive
17 | CCCCCCCCCCCCOC(=O)c1cc(O)c(O)c(O)c1 | 34.5 µM (active) and 54.9 µM (active)
18 | C/C=C/C(=O)Oc1c(CCCCCC(C)C)cc([N+](=O)[O-])cc1[N+](=O)[O-] | 24.5 µM (active)
19 | [O]=[Zr] | inactive

Row | Structure (SMILES) | Potency
20 | C=C[C@](C)(O)CC[C@@H]1[C@@]2(C)CCCC(C)(C)[C@@H]2CC[C@@]1(C)O | 34.7 µM (active)
21 | CCCCCCCCCC(=O)N(C)C | inactive
22 | Cc1occc1SSc1ccoc1C | inactive
23 | CCN(CC)c1ccc(N)cc1 | 31.7 µM (active)
24 | c1cc2c3c(c1)ccc1cccc(c13)C2 | inactive
25 | C=C(C)C(=O)OCCC[Si](Cl)(Cl)Cl | inactive
26 | ClC/C=C\CCl | inactive
27 | CCCCCCCOC(=O)c1ccc(O)cc1 | inactive and 34.7 µM (active)
28 | O=C(O)Cc1ccc(OCCNC[C@H](O)c2ccccc2)cc1 | inactive
29 | CCC(C)(C)c1cc(O)c(C(C)(C)CC)cc1O | inactive
30 | O=C(c1ccccc1)c1cc(Cl)ccc1O | inactive
31 | CCCCCCCCCCOCC(O)CN (centres undefined) | 29.8 µM (active)
32 | O=C1c2c(O)ccc(O)c2C(=O)c2c(NCCNCCO)ccc(NCCNCCO)c21 | inactive
33 | CCN=c1cc2oc3cc(NCC)c(C)cc3c(-c3ccccc3C(=O)OCC)c-2cc1C | 38.8 µM (active) and 24.5 µM (active)
34 | Nc1ncnc2c1ncn2[C@@H]1O[C@H](COP(=O)(O)O)[C@@H](O)[C@H]1O | 11.9 µM (active)
35 | CCOC(=O)[C@@](C)(N)Cc1ccc(O)c(O)c1 | inactive
36 | CN(Cc1cc(Br)cc(Br)c1N)C1CCCCC1 | inactive
37 | O=C(O)CCCCCCC(=O)O | inactive

target: Peroxisome proliferator-activated receptor delta (Homo sapiens) (UniProt Q03181); assay: qHTS assay to identify small molecule antagonists of the peroxisome proliferator-activated receptor delta (PPARd) signaling pathway (AID 743215; active = well fitted inhibition curve with a large enough effect in the signal ratio in the repeat runs, not every such curve was filed as active; the % refers to the signal ratio;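 note: cells stimulated with agonist L165041 at 300 nM final during compound exposure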); settings: HEK293H PPARd-UAS-bla, beta-lactamase FRET ratio, antagonist, 17 h; series mostly up to 62 µM
How it was run: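 Antagonist-mode beta-lactamase reporter screen: HEK293H cells with UAS-bla under PPARd control, stimulated by 300 nM L165041 (final) alongside test compound for 17 h at 37 C, then FRET fluorescence after 2 h substrate incubation.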

Chain of Peroxisome proliferator-activated receptor delta (Homo sapiens) (Q03181 whole entry, looked up): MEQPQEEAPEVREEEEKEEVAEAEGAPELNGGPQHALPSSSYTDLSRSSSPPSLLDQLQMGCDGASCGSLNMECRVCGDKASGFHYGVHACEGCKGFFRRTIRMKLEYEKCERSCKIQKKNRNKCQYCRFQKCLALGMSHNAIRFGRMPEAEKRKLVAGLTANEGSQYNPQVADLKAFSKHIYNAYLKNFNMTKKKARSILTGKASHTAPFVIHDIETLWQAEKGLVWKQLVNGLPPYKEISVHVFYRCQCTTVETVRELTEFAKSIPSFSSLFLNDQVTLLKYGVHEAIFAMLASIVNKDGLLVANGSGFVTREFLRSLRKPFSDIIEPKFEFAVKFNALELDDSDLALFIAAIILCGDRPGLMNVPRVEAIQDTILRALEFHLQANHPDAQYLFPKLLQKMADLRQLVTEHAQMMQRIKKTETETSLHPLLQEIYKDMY

Row | Structure (SMILES) | Potency
38 | CCN1CCN(c2cc(-c3ccc(F)cc3)c3c(n2)CCCCCC3)CC1 | inactive
39 | Cc1ccc2ccc3cccc4ccc1c2c34 | inactive
40 | CCCC(CC)CCCCCCCN (centres undefined) | inactive
41 | CCCCCCCCCCCCCCCC | inactive
42 | CCCCCCOc1cc(C)c(O)c(C)c1C | inactive
43 | Cc1cc(Nc2ccc(O)cc2)ccc1N | inactive
44 | Cc1cc2c(C(C)C)c(O)c(O)c(C=O)c2c(O)c1-c1c(C)cc2c(C(C)C)c(O)c(O)c(C=O)c2c1O | 18.8 µM (active)
45 | CCCN(CCc1cccs1)[C@H]1CCc2c(O)cccc2C1 | inactive
46 | c1cc2c3c(c1)ccc1cccc(c13)C2 | inactive
47 | C=C(C)C(=O)OCCC[Si](Cl)(Cl)Cl | inactive
48 | ClC/C=C\CCl | inactive
49 | CCC(C)(C)c1cc(O)c(C(C)(C)CC)cc1O | inactive
50 | Nc1ncnc2c1ncn2[C@@H]1O[C@H](COP(=O)(O)O)[C@@H](O)[C@H]1O | inactive
51 | CN(Cc1cc(Br)cc(Br)c1N)C1CCCCC1 | inactive

target: Bile acid receptor (Homo sapiens) (UniProt Q96RI1); assay: qHTS assay to identify small molecule antagonists of the farnesoid-X-receptor (FXR) signaling pathway (AID 743217; active = well fitted inhibition curve with a large enough effect in the signal ratio in the repeat runs, not every such curve was filed as active; the % refers to the signal ratio); settings: HEK293T FXR-UAS-bla, beta-lactamase ratio, CDCA-stimulated, 16 h; series mostly up to 62.6 µM
How it was run: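 Beta-lactamase reporter under UAS control in HEK 293T cells; compound exposure 16 h at 37 °C in the presence of chenodeoxycholic acid (50 uM final); signal from B/G FRET substrate after 2 h at room temperature.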

Chain of Bile acid receptor (Homo sapiens) (Q96RI1 whole entry, looked up): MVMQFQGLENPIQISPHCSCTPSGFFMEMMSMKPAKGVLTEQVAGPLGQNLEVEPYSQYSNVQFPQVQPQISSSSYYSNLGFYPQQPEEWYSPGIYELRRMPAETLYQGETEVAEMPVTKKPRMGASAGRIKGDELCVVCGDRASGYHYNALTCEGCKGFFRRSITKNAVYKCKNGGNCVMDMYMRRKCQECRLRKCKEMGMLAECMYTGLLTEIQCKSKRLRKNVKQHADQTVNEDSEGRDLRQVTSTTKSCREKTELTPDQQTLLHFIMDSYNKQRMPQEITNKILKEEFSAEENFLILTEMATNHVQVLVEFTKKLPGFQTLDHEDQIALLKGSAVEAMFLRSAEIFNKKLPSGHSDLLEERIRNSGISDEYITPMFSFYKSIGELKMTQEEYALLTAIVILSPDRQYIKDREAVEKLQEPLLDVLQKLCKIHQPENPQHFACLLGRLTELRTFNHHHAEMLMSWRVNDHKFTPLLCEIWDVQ

Row | Structure (SMILES) | Potency
52 | O=C1C=CC(=O)N1c1ccccc1 | 54.9 µM (active)
53 | CCOC(=O)COc1ccc(C)cc1 | inactive
54 | CCCCCCCC/C=C\CCCCCCCC(=O)NCc1ccc(O)c(OC)c1 | 29.8 µM (active)
55 | CC(C)N=C(N)/N=C(\N)Nc1ccc(Cl)cc1 | inactive
56 | C1CC(COCC2CO2)CCC1COCC1CO1 (centres undefined) | inactive
57 | COC(=O)[C@]1(C)CCC[C@@]2(C)[C@H]1CC=C1C=C(C(C)C)CC[C@@H]12 | inactive
58 | CCCCCCCCCCCCOC(=O)c1cc(O)c(O)c(O)c1 | 54.9 µM (active)
59 | C/C=C/C(=O)Oc1c(CCCCCC(C)C)cc([N+](=O)[O-])cc1[N+](=O)[O-] | 24.5 µM (active)
60 | [O]=[Zr] | inactive
61 | C=C[C@](C)(O)CC[C@@H]1[C@@]2(C)CCCC(C)(C)[C@@H]2CC[C@@]1(C)O | 49 µM (active)
62 | CCCCCCCCCC(=O)N(C)C | inactive
63 | Cc1occc1SSc1ccoc1C | inactive
64 | CCN(CC)c1ccc(N)cc1 | inactive
65 | O=C(O)Cc1ccc(OCCNC[C@H](O)c2ccccc2)cc1 | inactive
66 | O=C(c1ccccc1)c1cc(Cl)ccc1O | inactive
67 | O=C1c2c(O)ccc(O)c2C(=O)c2c(NCCNCCO)ccc(NCCNCCO)c21 | 26.6 µM (active)
68 | CCOC(=O)[C@@](C)(N)Cc1ccc(O)c(O)c1 | inactive
69 | O=C(O)CCCCCCC(=O)O | inactive
